In PubChem BioAssay AID463173 (ICCB-Longwood Screening Facility, Harvard Medical School, 2010) one finds survival data, which are given here for 32 molecules.

Hit rate of the full screen: of about 52,000 compounds, about 1,700 (3.3%) were called active. For the sample, actives were picked, then their nearest neighbours and some compounds at random. Values without a mark were called inactive. Rule as the data show it: active = survival mostly below about 52% (no sharp cut-off); inactive = mostly above about 56%.

The assay relates to Wild type. The experiment in a line: S. aureus survival, RN4220 and DeltatarO strains – OD600, teichoic acid synthesis inhibitors, primary screen (AID 463173). The settings on record: S. aureus RN4220 wild type/DeltatarO growth, OD600, 18 h, hits give low values, screened at 18.75 µg/mL (by protocol).
For the molecule `CCOC(=O)c1cnc2c(C)cc(C)cc2c1Nc1cccc(C(=O)O)c1`, the survival was 23% (active).

`O=C(Nc1cccc(C(=O)N2CCN(c3ccccc3F)CC2)c1)c1nsc2ccccc12`: the survival is 67%.

As for `Cc1ccc(Nc2nc3ccccc3c3nncn23)cc1C`, the survival was 3% (active).

On to `Cc1ccc2nc(NCc3ccccc3Cl)c3nnnn3c2c1`, for which the survival is 94%.

On to `COc1ccc(Nc2cc(C(=O)NCCCN(C)C3CCCCC3)c3ccccc3n2)c(OC)c1`, for which the survival is 92%.

Turning to `C/C(=N\NC(=O)COc1ccccc1)C1C(=O)c2ccccc2C1=O`, the survival was 107%.

`CCc1ccccc1NC(=O)Cn1nnc(C(=O)Nc2ccc(OC)c(OC)c2)c1N`: the survival was 76%.

For the molecule `Cc1ccccc1NS(=O)(=O)c1ccc2[nH]cc(C(=O)N3CCCC3)c(=O)c2c1`, the survival was 99%.

Take `CCOc1ccc(NS(=O)(=O)c2ccc3[nH]cc(C(=O)N4CCCCCC4)c(=O)c3c2)cc1`: the survival was 122%.

With `CCn1c(C(=O)NCc2ccc(OC)cc2)cc2sc(Cl)cc21`, the survival was 37%.

With `Cc1ccc(-c2nnc(NC3CCCC3)s2)cc1`, the survival is 126%.

Turning to `COc1cc(CNCCSc2nnnn2C)ccc1OCc1ccccc1C`, the survival was 68%.

On to `O=C1C2=C(Nc3ccccc3SC2c2ccccc2C(F)(F)F)c2ccccc21` (configuration not stated), for which the survival is 11% (active).

Regarding `CCc1ccc(OCC(=O)Nc2ccc(Cl)c(-c3nc4cc(C)cc(C)c4o3)c2)cc1`, the survival was 51%.

For `COc1ccc2c(C)cc(SCC(=O)Nc3nsc(-c4ccc(C(C)(C)C)cc4)n3)nc2c1`, the survival is 5% (active).

For the molecule `O=C(CCn1ccc2cc(S(=O)(=O)N3CCCC3)ccc21)NCc1ccccc1Br`, the survival is 72%.

In the case of `CCCN(C(=O)CCc1nc(-c2ccc(OC)cc2)no1)c1ccccc1F`, the survival was 0% (active).

`Cc1c(CCNS(=O)(=O)c2ccccc2)sc2nc(-c3ccc(Cl)cc3)nn12`: the survival is 1% (active).

For `O=C(Cn1ncn2nc(-c3cccs3)cc2c1=O)NCc1ccccc1Cl`, the survival was 94%.

For the molecule `CN(c1ncnc2c1c(-c1ccccc1)cn2-c1cccc(Cl)c1)C1CCCCC1`, the survival was 89%.

With `COc1ccccc1C(=O)Nc1ccccc1OCc1cc(=O)n2c(C)csc2n1`, the survival was 81%.

`Cc1ccc(-c2nc3ccc(Cl)cn3c2Nc2ccccc2C)s1`: the survival is 94%.

With `Cc1ccc(Cl)cc1N1CCN(C(=O)c2cc3c(=O)oc4ccccc4c3s2)CC1`, the survival is 71%.

In the case of `CCOc1ccc(Cn2c(=O)oc3ccccc32)cc1`, the survival was 114%.

As for `COc1nc(-c2ccccc2)ccc1-c1noc(-c2ccccc2Br)n1`, the survival was -2% (active).

`CCOC(=O)CCc1c(C)nc2c(-c3ccccc3)c(C)[nH]n2c1=O`: the survival is 74%.

Turning to `CCOc1ccc(CCNC(=O)c2cn(-c3cccc(OC)c3)c(=O)c3ccccc23)cc1`, the survival is 87%.

Take `CCCOc1ccc(C2c3c(-c4ccccc4O)n[nH]c3C(=O)N2Cc2cccnc2)cc1` (configuration not stated): the survival is 3% (active).

On to `CSc1ncc(C(=O)NCc2cccc(F)c2)c(-c2ccccc2)n1`, for which the survival is 82%.

With `Cc1cc(C)cc(Nc2cc(C(=O)NCCCN(C)C3CCCCC3)c3ccccc3n2)c1`, the survival was 26% (active).

`CN1CCN(C(c2ccccc2)c2sc3nc(-c4ccco4)nn3c2O)CC1` (configuration not stated): the survival is 59%.

With `COc1cc(C(=O)N(CCCN(C)C)c2nc3c(OC)cccc3s2)cc(OC)c1OC`, the survival is 124%.
